Screens deposited in PubChem BioAssay by Broad Institute.
Shown are actives, neighbours in structure and some others; about 1.8% of the full set was active somewhere.
GSIS activator: primary screen for activators of insulin secretion dependent on glucose, INS-1E cells, GLuc reporter luminescence | INS-1E GLuc reporter insulin secretion, 2-3 h | AID 743287 | activation, % at 16.6 µM | actives 0.61% (n = 370,000);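 active = lowest replicate activation of at least 40%, so every replicate reaches that level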;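 also: 0% = median of neutral control wells and 100% = median of IBMX positive control wells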
RAD54 branch: inhibitors of human RAD54 branch migration | Q92698 | RAD54 Holliday junction branch migration, FAM/BHQ fluorescence | inhibition, % at 10.4 µM | actives 0.14% (n = 360,000);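 active = mean normalized replicate activity at least 40 and at least half of replicates scoring 40 or more; inconclusive = only one of the two criteria met; inactive = mean below 40 and under half of replicates reaching 40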;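 also: 0% = median of neutral control wells and 100% = median of positive control wells; inhibitors cause a drop in the FAM fluorescence signal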
LGR2 inh: inhibitors of bursicon-induced Drosophila LGR2 receptor cAMP signaling; inhibition, % at 9.99 µM; HEK293 LGR2, CRE-luciferase, bursicon-stimulated, 4 h; actives 0.35% (n = 380,000);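 active = drop in luminescence signal, shown as inhibition above about 50% in the replicate tests, limit read from the data, passing the limit was not always enough; inconclusive = probably only some replicates passing the limit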;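 also: agonist challenge used bursicon conditioned medium at about half maximal strength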
F508del corr: correctors of CFTR F508del function in bronchial epithelial cells; CFBE cells, YFP halide quenching; stimulated with forskolin plus potentiator P3; % fluorescence drop versus neutral controls; activity (quench increase), % at 7.58 µM; actives 0.36% (n = 350,000); AID 720511;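 active = mean added fluorescence quench of at least 8% versus neutral control, with both replicates also reaching 8%; inconclusive = only one of the mean or replicate conditions met; inactive = mean below 8% and not both replicates reaching 8%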;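 also: cells transiently co-express mutant CFTR-F508del with the halide-sensitive YFP; corrector assay measuring rescue of mutant channel to the surface after 24 h compound exposure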
RAD52 inh: blocks human RAD52 DNA annealing. P43351. recombinant RAD52 DNA annealing, FRET fluorescence. inhibition, % at 18.7 µM. actives 0.46% (n = 360,000);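 active = every replicate showing at least 50% inhibition; inconclusive = mean inhibition at least 50% but not in every replicate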
Target sequence (P43351 whole entry, looked up): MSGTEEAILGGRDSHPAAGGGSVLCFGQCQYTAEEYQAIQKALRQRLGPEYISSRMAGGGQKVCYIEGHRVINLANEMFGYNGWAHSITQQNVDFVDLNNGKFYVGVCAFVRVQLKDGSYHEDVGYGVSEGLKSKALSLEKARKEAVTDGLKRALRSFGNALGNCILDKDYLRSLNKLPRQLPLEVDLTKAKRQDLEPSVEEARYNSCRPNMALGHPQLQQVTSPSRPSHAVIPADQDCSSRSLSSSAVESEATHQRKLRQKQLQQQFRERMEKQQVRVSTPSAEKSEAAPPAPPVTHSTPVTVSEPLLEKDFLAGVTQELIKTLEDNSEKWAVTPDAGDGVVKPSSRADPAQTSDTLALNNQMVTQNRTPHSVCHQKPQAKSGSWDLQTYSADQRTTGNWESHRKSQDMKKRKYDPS
EWS-Fli block: inhibitors of EWS/Fli oncoprotein transcriptional activity; A673 NR0B1-luciferase reporter, viability-normalised; inhibition, % at 12.6 µM; actives 0.67% (n = 350,000);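 active = mean inhibition of at least 50% after viability correction, with every replicate also passing that limit; inconclusive = mean reaches 50% but only one of two replicates passes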;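 also: firefly luciferase signal divided by Alamar Blue viability fluorescence both relative to DMSO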
Numbers without * were called inactive; u = inconclusive; x = not tested or not shown; ! = not active in a repeat.

SMILES	GSIS activator	RAD54 branch	LGR2 inh	F508del corr	RAD52 inh	EWS-Fli block
COc1ccc(C(=O)c2ccc(N(C)C)cc2)c(OC)c1	4.3	2.4	-2.3	11.2*	-20.4	29.8
CCOc1ccc2nc3cc(NCc4ccc(OC)cc4)ccc3c(N)c2c1	-11.5	10.5	20.9	x	-233.5	x
Fc1ccc(-c2nc3ccccc3c3nc4ccccc4n23)cc1	x	x	x	x	-17.3	-9.1
N#Cc1ccc(/C=N/N=C(N)N)cc1	x	-6.3	x	x	x	x
Cn1cnnc1SCC(=O)Nc1ccc(OCc2ccccc2)cc1	-21.6	x	-24.6	-0.2	-10.8	-17.0
COc1ccc2c(c1)c(C(=O)O)c(C)n2-c1ccccc1	6.3	-0.1	7.1	-0.4	-11.8	7.8
O=C(CCCl)Nc1nc2c(s1)CCc1ccccc1-2	-1.2	x	8.3	8.8*	-5.3	8.4
CNS(=O)(=O)c1cc(OC)c(OC)cc1CC(=O)OC	11.8	x	0.1	0.4	-14.4	-3.0
C[C@@H]1CN([C@@H](C)CO)S(=O)(=O)c2ccc(C#CC(C)(C)O)cc2O[C@@H]1CN(C)Cc1ccc(-c2ccccc2)cc1	-13.0	1.0	29.8	1.6	8.4	29.8
CC1CC(C)CN(C(=O)c2ccc(N3CC4CC(C3)c3cccc(=O)n3C4)c([N+](=O)[O-])c2)C1 (centres undefined)	2.1	x	13.1	x	x	x
CCC(C(=O)OCC(=O)C1(O)CCC2C3CCC4=CC(=O)CCC4(C)C3C(O)CC21C)C(C)C (centres undefined)	x	-4.5	45.7	8.2*	-8.5	-1.4
CCN1[C@@H]2Cn3c(ccc(C4=CCCC4)c3=O)[C@H]1[C@@H](C(=O)N1CCc3ccccc3C1)[C@@H]2CO	1.2	-2.7	-6.2	1.6	-19.4	-5.8
C=C(C)[C@@H]1C2=CC(C(=O)OC)=C(C[C@H](C(=C)C)[C@H]3O[C@H]3C3=C[C@H]1OC3=O)O2	x	0.2	x	-0.7	-23.0	56.9*
O=S(=O)(Cc1ccccc1)NCCc1ccc(F)cc1	-11.0	-7.5	2.3	1.5	-5.7	4.4
c1csc(C(c2nnnn2C2CCCC2)N2CCCC3(CCCCC3)C2)c1 (centres undefined)	x	-4.7	x	x	x	x
O=C(C[C@H]1CC[C@@H](NC(=O)Nc2cc(F)ccc2F)[C@@H](CO)O1)NCCCN1CCOCC1	23.3	5.7	-9.4	4.3	-13.8	-6.5
COc1cc(/C=C2/CCCC(C(=O)C(F)(F)F)=C2O)ccc1O	-8.6	-2.3	-3.5	2.2	-54.3	6.5
CC(C)N(C)Cc1cn(C)nc1-c1ccc(Oc2ccccc2)cc1	-7.2	0.7	-8.9	0.3	-3.1	7.9
Cc1ccc(C2(C)NC(=O)N(CC(=O)Nc3nc(-c4ccccn4)cs3)C2=O)cc1 (centres undefined)	-11.5	-10.8	-9.5	10.0*	-36.4	15.8
CCOC(=O)N(C)C[C@@H]1OCc2cn(nn2)CCCC(=O)N([C@H](C)CO)C[C@@H]1C	-10.5	-9.3	7.2	0.2	10.7	0.4
C[C@@H]1CCCCO[C@@H](CN(C)Cc2ccc3c(c2)OCO3)[C@@H](C)CN([C@H](C)CO)C(=O)c2cc(NC(=O)C3CCCCC3)ccc2O1	-8.1	-9.4	0.5	-2.1	-5.4	-3.2
O[C@@H]1[C@@H](O)C=C2CCN3Cc4cc5c(cc4[C@H]1C23)OCO5 (some centres undefined)	-14.4	4.7	88.2*	-4.7	7.5	43.9
O=C(O)C1CCN(C(=O)CSc2nc3ccccc3c(=O)n2Cc2ccccc2)CC1	43.5*	-1.4	-11.2	-0.8	6.7	-2.1
O=C(NCc1cccc(Cl)c1)C1Cc2c(-c3cccc(F)c3)ccnc2O1 (centres undefined)	-12.0	4.1	1.4	-2.2	-10.0	1.9
Cc1cccc(-c2ccc(C3[C@@H]4CN(C(=O)Nc5ccc(F)cc5)C[C@H]3N4)cc2)c1 (some centres undefined)	-3.7	x	1.7	-3.7	60.3*!	-6.1
SMILES	GSIS activator	RAD54 branch	LGR2 inh	F508del corr	RAD52 inh	EWS-Fli block
Fc1ccccc1C1CCN(Cc2nc(CC3CC3)no2)C1 (centres undefined)	-9.8	x	-63.0	2.3	-11.6	-67.2
Cc1ccc(Nc2nc(-c3sc(N)nc3C)cs2)cc1	14.6	0.6	-22.3	0.9	-28.4	-95.5
Cc1ccnc(N2C(=O)c3cccc4c([N+](=O)[O-])ccc(c34)C2=O)c1	-0.5	-0.6	-10.1	22.6*	-87.9	65.5*
O=C(c1ccccc1)c1ccccc1N1C(=O)C=CC1=O	192.4*	x	18.2	-8.1	-14.2	1.6
O=C(/C=C/Nc1ccc(F)cc1F)c1cccs1	-1.1	-2.9	78.6*	x	x	x
O=C(NNc1ccccc1[N+](=O)[O-])Nc1cccc(Cl)c1	-18.9	x	-4.7	-0.7	-5.2	1.5
Cc1cccc(-c2ccc(C3[C@@H]4CN(C(=O)Nc5ccccc5)C[C@H]3N4)cc2)c1 (some centres undefined)	-19.9	x	2.3	-0.6	x	26.7
C[C@H](CO)N1C[C@H](C)[C@H](CN(C)Cc2ccc(Cl)c(Cl)c2)Oc2ccc(NC(=O)CCCN(C)C)cc2C1=O	4.6	13.0	10.0	1.3	19.5	70.2*
Cc1ncc(CSc2nccc(=O)[nH]2)c(CO)c1O	80.8*	-0.7	9.8	-0.4	-4.0	-1.6
N#Cc1ccccc1COc1ccc(/C=C/C(=O)O)cc1	5.4	x	-15.4	4.4	4.7	57.7*
CCCCc1c(-c2ccccc2OC)ncn1CCc1ccccc1	46.2*	x	20.0	3.0	10.9	18.9
N/C(=N\OC(=O)c1ccccc1Cl)c1ccccn1	7.2	4.6	95.0*	-0.4	-4.6	54.3*
CC(=O)CSc1ccc(-c2nc3ccccc3[nH]2)cn1	8.5	6.1	6.9	-2.0	-15.8	28.6
COc1cc(C=C2C(=O)C=CC2=O)ccc1O	52.4*	x	9.7	-3.2	7.8	46.3
O=C(NCc1ccco1)C1CC(c2ccccc2C(F)(F)F)=NO1 (centres undefined)	-16.6	10.6	10.5	-2.0	-36.9	-3.2
COC(=O)/C(=C1/Oc2ccc(C(C)(C)C)cc2S1)C(F)(F)F	-0.3	x	-49.6	-1.7	-6.1	-33.8
O=C(Nc1ccccc1F)N1CCCCN2[C@H](CO)[C@@H](c3ccc(C4=CCCCC4)cc3)[C@H]2C1	x	-11.1	x	0.9	55.8*	9.1
CN(c1cccnc1)c1ccc(NC(=O)CCc2c[nH]c3ccccc23)cc1Br	-12.2	x	-1.7	2.9	-35.2	11.2
CC(=O)NC(c1ccc(Cl)cc1)c1ccc2cccnc2c1O (centres undefined)	x	4.5	x	11.7*	0.5	43.6
NC(=O)C[C@H]1NC(=O)[C@H](CCC(=O)O)NC(=O)c2cc([N+](=O)[O-])cc(I)c2NCCC[C@@H](C(N)=O)NC1=O	3.2	-7.7	9.4	-1.2	x	-5.9
Cc1cc(NC(=O)CSCC(=O)NCc2cccc(C(F)(F)F)c2)no1	-7.7	x	7.3	-1.5	-12.4	2.2
CCC(=O)NC(c1ccc(C)cc1)c1ccc2cccnc2c1O (centres undefined)	x	7.1	34.0	10.6*	-5.5	31.7
